Assay outcomes as filed in PubChem.
FGF22 binding = binders of human FGF22 protein, primary screen, FGF22 synaptogenesis inhibitor project, biophysical, thermal shift, single point | 340,000 compounds, 1.5% hits | recombinant FGF22 thermal shift, SYPRO orange fluorescence; percent of sucrose octasulfate shift, DMSO zero | activity (Tm shift, normalised), % at 9.99 µM | Fibroblast growth factor 22 (Homo sapiens), Q9HCT0 | AID 651658, 2012;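 active means mean Tm shift, scaled 0 neutral to 100 positive control, at about 1.3% or above, every replicate too, limit read from the data; inconclusive means no clear call, values can overlap the other calls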
Target sequence (Q9HCT0 whole entry, looked up): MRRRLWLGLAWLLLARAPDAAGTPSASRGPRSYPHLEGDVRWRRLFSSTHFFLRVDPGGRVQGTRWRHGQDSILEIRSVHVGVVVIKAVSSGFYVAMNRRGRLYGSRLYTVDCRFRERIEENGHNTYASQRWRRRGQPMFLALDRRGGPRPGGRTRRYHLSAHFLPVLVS
SMARCA2 activ = SMARCA2 (BRM) function activators, primary screen, cell-based, luminescence, high throughput. 370,000 compounds, 1% hits. AID 652017, 2013. MG213 cells, MMTV-luciferase reporter, dexamethasone, overnight. activation, % at 9.1 µM; in the data active means activation above about 7.8%;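 further: 0% = vehicle wells and 100% = reference activator wells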
MITF TRPM1 HTS = activators of MITF-driven TRPM1 promoter reporter, primary screen, cell-based, SK-MEL-5, luciferase, single point; 300,000 compounds, 0.75% hits; AID 588334, 2011; SK-MEL-5 TRPM1-promoter luciferase, 24 h; % of positive control, neutral wells = 0; activation, % at 12.5 µM;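 active means mean activation of at least 80% with every replicate also reaching 80%; inconclusive means mean reaches 80% but some replicate falls short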;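 further: 0% = neutral control wells and 100% = parthenolide positive control wells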
MLL AF4-AF9 inh = inhibitors of AF4 peptide binding to AF9, primary screen, biochemical, AlphaScreen, biotin-AF4 peptide, FLAG-AF9, single point. inhibition, % at 10 µM. Protein AF-9 (Homo sapiens), P42568. AID 651704, 2012. 350,000 compounds, 0.47% hits;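 active means every replicate reaching a set inhibition limit, whatever the replicate mean, cut at about 25% in these data; inconclusive means mean inhibition reaches that limit but some replicates miss it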;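 further: 0% = plate neutral control median and 100% = total signal loss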
Wnt bcat act = Wnt/beta-catenin pathway activators, primary screen, cell-based, plate reader, single point; Wnt/beta-catenin reporter cell assay, activator; activation, % at 9.35 µM; 300,000 compounds, 1.2% hits; AID 743398, 2014; in the data active means activation above about 30%, passing the limit was not always enough; inconclusive means no clear call, values can overlap the other calls;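 further: 0% = neutral control wells and 100% = positive control wells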
esBAF inh = Bmi1 luciferase reporter increase in mESCs, primary screen, esBAF inhibitor project, mouse ES cells, Bmi1 luciferase knock-in, single point | 24 h; 100% = twice the neutral-well signal | reporter increase, % at 12.5 µM | 350,000 compounds, 2% hits; in the data active means activation above about 40%; inconclusive means no clear call, values can overlap the other calls;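 further: 0% = median of the plate's neutral control wells and 100% = double that signal; a rise in the Bmi1 reporter signal indicates esBAF inhibition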
Active calls of the source: *; ? = inconclusive; . = no result given. Compounds with a hit are over-represented: about 4.3% of the library has one in this group of screens.

SMILES	FGF22 binding	SMARCA2 activ	MITF TRPM1 HTS	MLL AF4-AF9 inh	Wnt bcat act	esBAF inh
COc1cc(/C(C)=N/NC(=O)c2ccc(CSc3nncn3C)cc2)cc(OC)c1OC	43*	-2	7	-3	-1	.
CCCN(C)C[C@@H]1Oc2cc(C#CCC3CCCC3)ccc2S(=O)(=O)N([C@H](C)CO)C[C@H]1C	.	.	.	.	.	-3
CCC1(C)COC(C)(CC(=O)NNC(=O)Nc2ccccc2)OC1 (stereo unspecified)	44*	5	9	-1	-1	.
CCCCOc1nc(N2CCOCC2)nc(C)c1[N+](=O)[O-]	0	-2	6	2	0	.
Cc1noc(C)c1NC(=O)N(C)C[C@@H]1Oc2ccc(NC(=O)Nc3cccc4ccccc34)cc2CC(=O)N([C@H](C)CO)C[C@H]1C	0	.	.	-1	.	-3
CC(=O)c1sc2nc(CSc3nncn3C)[nH]c(=O)c2c1C	44*	4	-6	-2	-2	.
CCOc1ccc(NC(=O)c2ccc3c(c2)N(C)CCS3)cc1	0	3	.	-2	37*	72*
O=C(Cc1ccccc1)n1nc(-c2ccco2)nc1SCc1ccccc1	.	6	.	.	20	-7
CCCNC(=O)Cn1c(=O)/c(=C\c2ccc(-c3cccc([N+](=O)[O-])c3)o2)s/c1=C\C(=O)C(C)(C)C	.	-2	-7	.	-8	.
CNC[C@@H]1Oc2ccc(NC(=O)NC(C)C)cc2CC(=O)N([C@H](C)CO)C[C@H]1C	0	.	.	-1	.	3
CCCc1c(C(=O)N/N=C(\C)c2ccc(CC(C)C)cc2)nnn1-c1nonc1N	44*	-2	.	0	-6	0
COCC(=O)Nc1ccc2c(c1)C(=O)N(C)[C@H]1CC[C@@H](CC(=O)NCc3ccccc3Cl)O[C@H]1CO2	0	.	.	.	.	3
Cc1ccc(C(=O)CSc2cc(C)[nH]c(=O)n2)cc1	0	5	26	0	29	-26
CCN1C(=O)/C(=C2/C=Cc3ccccc3N2C)OC1=S	.	3	101*	.	.	27
Cc1ccc2c(C)c(C(=O)N(C)C(C)c3ccon3)oc2c1C (stereo unspecified)	0	5	109*	-2	?	51*
c1cc(-c2cc3nc(NC4CCCCC4)ccn3n2)ccc1OCCN1CCOCC1	0	-2	.	6	-2	50*
Cc1oc(-c2ccccc2F)nc1CS(=O)CC(=O)NCc1ccc2c(c1)OCO2 (stereo unspecified)	0	-1	.	-18	43*	-9
O=C(C[C@H]1CC[C@H]2[C@@H](COC[C@H](O)CN2C(=O)c2ccccc2F)O1)N1CCOCC1	0	.	.	-3	.	-2
N/C(=N\OC(=O)COc1ccc(Br)cc1Cl)c1cccnc1	0	0	111*	-1	6	.
Cc1ccc(NC(=O)CN2C(=O)S/C(=C\c3cc(C)n(-c4ccc(C(=O)O)cc4)c3C)C2=O)cc1	44*	4	-3	2	0	10
COc1ccc(NC(=S)NC(=O)C2CCC2)cc1	0	4	31	1	38*	47*
COC(=O)c1cc2c(s1)-c1ccccc1CC2	.	-1	36	.	3	32
C[C@H]1CN([C@@H](C)CO)C(=O)Cc2cc(NC(=O)CCCCCC(=O)Nc3ccccc3N)ccc2O[C@@H]1CN(C)S(=O)(=O)c1ccc(F)cc1	-1	.	.	-2	.	6
Cc1ccc(-c2csc(N)n2)cc1	.	4	52	4	-3	43*
CC(C)NC(=O)N1[C@H](CO)[C@@H]2c3ccccc3N(C(=O)c3ccncc3)C[C@@H]21	-1	.	.	2	.	-6
N#C/C(=C\c1ccc(F)cc1)c1nc(-c2ccco2)cs1	0	0	71	-3	12	79*
CCCc1cc2c(=O)c(-c3ccc4c(c3)OCCO4)coc2cc1OC(=O)c1ccco1	.	6	84*	.	.	81*
Cc1cccc(-n2ncc3c(NCCCO)ncnc32)c1	0	7.9*	65	3	40*	21
NS(=O)(=O)c1ccc(NC(=O)Nc2ccccc2)cc1	0	1	13	1	14	.
